Growth inhibition data for 7 compounds are collected here from PubChem BioAssay (NCI).

The nature of test [1]: NCI Yeast Anticancer Drug Screen. Data for the rad50 strain (AID 155).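 Note: 0% = growth of vehicle-only cultures of the same strain.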 The note with it: S. cerevisiae rad50 strain growth inhibition, stronger effect = higher value. An outline of the steps: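 Readout: growth inhibition relative to vehicle-treated cultures. Compound exposure was carried out in a genetically defined yeast strain deficient in DNA damage repair.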
Test [2] in a line: NCI Yeast Anticancer Drug Screen. Data for the mec2-1 strain (AID 157). The note with it: S. cerevisiae mec2-1 strain, stronger effect = higher value. In outline:
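Mutant yeast (mec2-1) grown with compound; growth inhibition relative to vehicle control reported.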

Test [3] in a line: NCI Yeast Anticancer Drug Screen. Data for the sgs1 mgt1 strain (AID 161).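 Note: 0% = growth of cultures given vehicle only.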 The note with it: S. cerevisiae sgs1 mgt1 strain, stronger effect = higher value. An outline of the steps: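 Compounds are added to genetically altered yeast, and growth is compared with cultures given vehicle alone to give percent inhibition.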
A short description of test [4]: NCI Yeast Anticancer Drug Screen. Data for the cln2 rad14 strain (AID 165).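 Note: 0% = growth equal to vehicle treated cultures.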 The settings on record: S. cerevisiae cln2 rad14 strain, stronger effect = higher value. An outline of the steps:
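Readout is yeast growth inhibition versus vehicle-treated controls, using a strain with cln2 and rad14 alterations exposed to compound.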

A short description of test [5]: NCI Yeast Anticancer Drug Screen. Data for the bub3 strain (AID 167). The settings on record: S. cerevisiae bub3 mutant strain, stronger effect = higher value. An outline of the steps:
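Readout: yeast growth inhibition, expressed relative to vehicle-only wells. The test organism is a mutant strain from a panel with lesions in DNA repair or checkpoint genes.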

Test [6] can be described thus: NCI Yeast Anticancer Drug Screen. Data for the mlh1 rad18 strain (AID 175). The settings on record: S. cerevisiae mlh1 rad18 strain growth inhibition, stronger effect = higher value. In outline: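 Genetically defined yeast (DNA repair-deficient) exposed to compounds; growth inhibition determined relative to vehicle.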
Where [7] appears, read: at 5.0 µM (retest, dose inferred, filed as 0.5).
[8] abbreviates: at 50.0 µM (retest, dose inferred, filed as 5.0).

Compounds without any hit were thinned out: in the full panel of roughly 79,000, 15% have a hit. A number with no mark means an inactive call. Activity calls are given as the source filed them. Cut-off read from the data, not from the text of the source: active = growth inhibition above about 70%; inactive = the rest.

For the compound `Cc1ccc(S(=O)(=O)N/N=C2/CCC3(O)CC2(C)CCC2[C@H]3CC2(C)C)cc1` (stereo partly specified), the growth inhibition in test [1] (setting [7]) is 17%; in test [1] (setting [8]) it was 72% (active); in test [1] (at 50.0 µM), 66.7%; in test [2] (setting [7]) it was -7%; in test [2] (setting [8]), 83% (active); in test [2] (at 50.0 µM), 57.2%. The growth inhibition is 1% in test [3] (setting [7]); 54% in test [3] (setting [8]); 70.2% (active) in test [3] (at 50.0 µM); 13% in test [4] (setting [7]); 69% in test [4] (setting [8]); 83.8% (active) in test [4] (at 50.0 µM). Besides, the growth inhibition in test [5] (setting [7]) was 2%; in test [5] (setting [8]), 86% (active); in test [5] (at 50.0 µM), 75% (active); in test [6] (setting [7]), 5%; in test [6] (setting [8]), 88% (active); in test [6] (at 50.0 µM), 70.7% (active).

Take `Nc1ccccc1N=Nc1c(S(=O)(=O)O)cc2cc(S(=O)(=O)O)cc(O)c2c1O`: the growth inhibition in test [1] (setting [7]) was 17%; in test [1] (setting [8]) it was 23%; in test [1] (at 50.0 µM), -24%; in test [2] (setting [7]), 3%; in test [2] (setting [8]), 5%; in test [2] (at 50.0 µM) it was -10.9%. Further, the growth inhibition in test [3] (setting [7]) was -3%; in test [3] (setting [8]), 11%; in test [3] (at 50.0 µM), -27.6%; in test [4] (setting [7]), 34%; in test [4] (setting [8]), -10%; in test [4] (at 50.0 µM), 27.9%. The growth inhibition in test [5] (setting [7]) is 17%; in test [5] (setting [8]), 12%; in test [5] (at 50.0 µM) it was -33.5%; in test [6] (setting [7]) it was 5%; in test [6] (setting [8]), 7%; in test [6] (at 50.0 µM), -33.9%.

With `C/C(CCC1CCc2ccccc2C1)=N\NC(N)=O` (stereo unspecified), the growth inhibition was -11% in test [1] (setting [7]); -8% in test [1] (setting [8]); 32.2% in test [1] (at 50.0 µM); -4% in test [2] (setting [7]); 0% in test [2] (setting [8]); 12.3% in test [2] (at 50.0 µM). The growth inhibition in test [3] (setting [7]) is 1%; in test [3] (setting [8]), 5%; in test [3] (at 50.0 µM), 6.2%; in test [4] (setting [7]), -42%; in test [4] (setting [8]) it was -13%; in test [4] (at 50.0 µM) it was -1.45%. For the same compound, the growth inhibition in test [5] (setting [7]) was 0%; in test [5] (setting [8]) it was -2%; in test [5] (at 50.0 µM), 11.4%; in test [6] (setting [7]) it was -8%; in test [6] (setting [8]), -10%; in test [6] (at 50.0 µM), -6.5%.

On to `CC(=O)CC(=O)OCc1ccccc1`, for which the growth inhibition in test [1] (setting [7]) is 12%; in test [1] (setting [8]), 97% (active); in test [1] (at 50.0 µM), 94.5% (active); in test [2] (setting [7]) it was 4%; in test [2] (setting [8]), 98% (active); in test [2] (at 50.0 µM), 97.2% (active). Further, the growth inhibition in test [3] (setting [7]) was 1%; in test [3] (setting [8]), 96% (active); in test [3] (at 50.0 µM), 98% (active); in test [4] (setting [7]), 4%; in test [4] (setting [8]) it was 89% (active); in test [4] (at 50.0 µM), 87.2% (active). Moreover, the growth inhibition in test [5] (setting [7]) is 8%; in test [5] (setting [8]), 98% (active); in test [5] (at 50.0 µM) it was 96% (active); in test [6] (setting [7]), 14%; in test [6] (setting [8]) it was 98% (active); in test [6] (at 50.0 µM) it was 97.7% (active).

For the compound `CN(C)c1ccc(/C=C2/Oc3ccc(Cl)cc3C2=O)cc1`, the growth inhibition was -2% in test [1] (setting [7]); 98% (active) in test [1] (setting [8]); 87.8% (active) in test [1] (at 50.0 µM); 25% in test [2] (setting [7]); 98% (active) in test [2] (setting [8]); 90.7% (active) in test [2] (at 50.0 µM). Moreover, the growth inhibition was -5% in test [3] (setting [7]); 97% (active) in test [3] (setting [8]); 89.5% (active) in test [3] (at 50.0 µM); 28% in test [4] (setting [7]); 97% (active) in test [4] (setting [8]); 89% (active) in test [4] (at 50.0 µM). Also, the growth inhibition in test [5] (setting [7]) was -24%; in test [5] (setting [8]), 98% (active); in test [5] (at 50.0 µM), 89.9% (active); in test [6] (setting [7]) it was 19%; in test [6] (setting [8]), 97% (active); in test [6] (at 50.0 µM) it was 86% (active).

In the case of `N#Cc1ccc2nc3ccc(N)cc3nc2c1`, the growth inhibition is -22% in test [1] (setting [7]); 96% (active) in test [1] (setting [8]); 79.2% (active) in test [1] (at 50.0 µM); 4% in test [2] (setting [7]); 76% (active) in test [2] (setting [8]); 39.1% in test [2] (at 50.0 µM). Besides, the growth inhibition in test [3] (setting [7]) is -18%; in test [3] (setting [8]), 86% (active); in test [3] (at 50.0 µM), 20.1%; in test [4] (setting [7]) it was -6%; in test [4] (setting [8]) it was 82% (active); in test [4] (at 50.0 µM), 10.6%. Besides, the growth inhibition in test [5] (setting [7]) is -13%; in test [5] (setting [8]) it was 82% (active); in test [5] (at 50.0 µM), 43.3%; in test [6] (setting [7]) it was -5%; in test [6] (setting [8]) it was 96% (active); in test [6] (at 50.0 µM) it was 48%.

Take `O=C(O)c1cccc(N=Nc2c(S(=O)(=O)O)ccc3c2C(=O)c2ccccc2C3=O)c1O`: the growth inhibition is 17% in test [1] (setting [7]); 38% in test [1] (setting [8]); 30.4% in test [1] (at 50.0 µM); 8% in test [2] (setting [7]); 17% in test [2] (setting [8]); 36.8% in test [2] (at 50.0 µM). Further, the growth inhibition in test [3] (setting [7]) was 8%; in test [3] (setting [8]) it was 38%; in test [3] (at 50.0 µM) it was -2.5%; in test [4] (setting [7]) it was -21%; in test [4] (setting [8]), 17%; in test [4] (at 50.0 µM), 71.1% (active). The growth inhibition in test [5] (setting [7]) was -11%; in test [5] (setting [8]) it was 25%; in test [5] (at 50.0 µM), -15.2%; in test [6] (setting [7]) it was 29%; in test [6] (setting [8]), 28%; in test [6] (at 50.0 µM), 85.6% (active).
